Source: PubChem BioAssay (several laboratories)
pCIP destab: compounds decreasing mouse p/CIP protein stability; AID 1984; decrease of EGFP signal, % at 10 µM; Q05BA5; actives 0.01% (n = 290,000); F442A p/CIP-EGFP cells, EGFP fluorescence, 16 h;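 active means EGFP signal decrease of at least 30% at 10 µM or well 3 SD below plate mean, unless failing retest; inactive means the rest, including hits failing retest or dose response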
HTR5A ag: HTR5A agonism, opioid heterodimer counter-screen | P47898 | HTR5A agonist assay, luminescence, cell-based | activation, % at 9.3 µM | actives 0.61% (n = 340,000) | AID 504692; in the data active means activation mostly above about 9.5%, no sharp cut-off; inactive means mostly below about 7.6%;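 further: 0% = cells with vehicle only and 100% = reference agonist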
MOR-DOR inv ag: mu-delta opioid heterodimer inverse agonism. P35372+P41143. cell-based MOR-DOR heterodimer luminescence. inhibition, % at 9.3 µM. actives 0.21% (n = 340,000). AID 504357; in the data active means inhibition above about 22%, passing the limit was not always enough;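 further: 0% = cells with DMSO and 100% = wells without cells with DMSO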
HTR5A inv ctr: HTR5A inverse agonism, opioid heterodimer counter-screen | HTR5A cell line, luminescence | inhibition, % at 9.3 µM | actives 0.083% (n = 340,000) | AID 504634; in the data active means inhibition mostly above about 23%, no sharp cut-off; inactive means mostly below about 18%;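 further: 0% = cells with DMSO and 100% = no-cell wells with DMSO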
beta cell repl: induces beta-cell replication in MIN6 cells | AID 2380 | actives 0.29% (n = 330,000) | MIN6 cells proliferation, ATPlite luminescence, 48 h; cells starved in 0.2% serum; 100% = growth in 10% serum | proliferation, % at 10 µM;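 active means compounds whose signal lies at least 3.5 SD above the mean of all wells on their plate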;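 further: 0% = DMSO-treated cells in low-serum medium and 100% = 10% serum control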
OPRM1-OPRD1 ag: OPRM1-OPRD1 heterodimerization agonism; AID 504326; actives 0.3% (n = 340,000); cells, luminescence; activation, % at 9.3 µM; in the data active means activation above about 18%;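 further: 0% = vehicle-treated cells and 100% = reference agonist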
Active calls of the source: *; i = inactive; x = no result shown. Sampled rows, rich in hits. Any-hit rate of the full collection: about 1.4%.

SMILES | pCIP destab | HTR5A ag | MOR-DOR inv ag | HTR5A inv ctr | beta cell repl | OPRM1-OPRD1 ag
Cc1c(C(=O)N(Cc2ccccc2)C2CCS(=O)(=O)C2)oc2ccccc12 (stereo unspecified) | 3 | 13 | -13 | -41 | 6 | 2
Cc1nnc(NC(=O)c2nc(S(=O)(=O)Cc3ccccc3)ncc2Cl)s1 | -20 | 10* | -22 | -41 | -4 | 4
COC(=O)[C@@]1(Cc2ccccc2)[C@H]2C(=O)N(C)C(=O)[C@H]2[C@H]2CN=C(SC)N21 | x | -1 | 18 | 2 | x | -4
COc1ccc(CNC(=O)COC(=O)[C@@H]2CCCN2C(=O)c2cccs2)cc1 | x | 1 | 8 | -3 | -6 | -2
Cc1cccc(NC(=O)c2cc(NC(=O)c3ccco3)ccc2N2CCCCC2)c1 | -7 | 2 | 9 | -19 | -2 | -2
COc1ccc(CCC(=O)OCC(=O)NCc2ccccc2)cc1 | x | 0 | 10 | -17 | 0 | -3
Cc1c([N+](=O)[O-])cc(C(=O)Nc2ccc3ncccc3c2)cc1[N+](=O)[O-] | 6 | 9.5* | -40 | -36 | -1 | 8
CC(=O)Nc1cc(OC(C)=O)c2nonc2c1OC(C)=O | -6 | 10 | -134 | -11 | -5 | 23*
CC[C@@H](C(=O)[C@@H](C)[C@@H](O)[C@H](C)CCc1ccc(C)c(O)c1C(=O)O)[C@H]1O[C@](CC)([C@H]2CC[C@](O)(CC)[C@H](C)O2)C[C@@H]1C | -6 | 40* | i | -143 | -8 | 102*
COc1cc(/C=C/C(=O)c2ccc3c(c2)OCCO3)cc(Br)c1OCC(=O)N(C)C | -26 | -1 | 9 | 2 | -4 | -2
Cc1ccc(-n2[nH]c(C)c(C=Nc3ccc4[nH]c(=O)[nH]c4c3)c2=O)cc1C | -9 | 22* | -114 | -42 | -3 | 25*
CCOC(=O)c1sc(NNC(=O)c2ccc(C)cc2)nc1C | -3 | 0 | 2 | -16 | 0 | 0
O=C(OCC(=O)N1CCCCC1)c1cc(=O)[nH]c2ccccc12 | x | 13* | 0 | 17 | -5 | 0
O=C(N/N=C/c1cccc(O)c1)c1csc2ccccc12 | -32 | 1 | -11 | 13 | 1 | 3
O=C(NCCCN1CCCC1=O)c1cccc(S(=O)(=O)Nc2ccc(Br)cc2)c1 | x | -5 | -2 | 13 | 1 | 0
Cc1cccc(-c2cc(C(=O)Nc3ccncc3)c3ccccc3n2)c1 | 1 | 12* | -118 | -43 | -5 | 21*
COc1cc(/C=N/NC(=O)c2ccc(COc3cc(C)ccc3C(C)C)cc2)cc(OC)c1O | -15 | 0 | -24 | 6 | -6 | 5
O=[N+]([O-])CC(c1ccccc1)c1c[nH]c2ccccc12 (stereo unspecified) | x | x | x | x | -4 | x
O=C(Nc1ccc(N2CCCCC2)c(C(=O)O)c1)c1ccco1 | -7 | 10* | -12 | -22 | -4 | 2
CCCn1c(NCc2ccco2)nc2c1c(=O)n(C)c(=O)n2C | 2 | 2 | 9 | -6 | -2 | -2
CCCCOC(=O)Nc1ccc(N2CCCCC2)cc1 | 2 | 9.6* | -10 | 6 | -1 | 2
O=C1CC(C(=O)O)S/C(=N\NC(=O)c2ccccc2)N1 (stereo unspecified) | -6 | 12* | 9 | 11 | 2 | -2
COc1cccc(/C(O)=C2/C(=O)C(=O)N(CCN(C)C)C2c2ccc(Br)cc2)c1 (stereo unspecified) | 0 | 10* | 16 | -28 | -2 | -3
N#Cc1ccsc1NC(=O)COC(=O)C1=NNC(=O)CC1 | x | -2 | 0 | 6 | -3 | 0
COc1cccc(C(=O)N2CCOCC2)c1OC | -9 | -1 | 11 | 1 | -1 | -2
OC1COCOC1C(O)C1OCOCC1O (stereo unspecified) | x | 2 | 16 | -9 | x | -3
COc1ccc(C2/C(=C(\O)c3ccc4c(c3)OCCO4)C(=O)C(=O)N2CCCn2ccnc2)cc1 (stereo unspecified) | -5 | 11* | 17 | -2 | -2 | -3
O=C(Cc1ccc(NC(=O)C2CCCN(C(=O)C3CC3)C2)cc1)Nc1cccc(C(=O)N2CCCCC2)c1 (stereo unspecified) | x | 0 | 13 | 1 | x | -3
Cc1ccc(S(=O)(=O)Nc2ccc(NC(=O)Nc3cccc(C(F)(F)F)c3)cc2)cc1 | -3 | 21* | -144 | -8 | -3 | 28*
CCC(CC)C(=O)c1c[nH]c(C(=O)NCCc2ccccn2)c1 | -3 | 13* | -2 | -1 | 0 | 0
